Results reported in PubChem BioAssay AID602481 (Broad Institute, 2012).
Screen size: about 360,000 compounds; about 340 (0.094%) were called active. The full list was thinned out, with actives kept by preference. A number with no mark means an inactive call. Cut-off read from the data, not from the text of the source: active = inhibition above about 40%; inconclusive = no clear call, values can overlap the other calls; inactive = below that.

System: 7,8-diaminopelargonic acid synthase BioA (Mycobacterium tuberculosis)
Experiment: M. tuberculosis BioA enzyme inhibitors, primary screen, biochemical, plate reader, single point, HTS (AID 602481)
Conditions: purified M. tuberculosis BioA enzyme, at 9.99 µM, hits give high values

Row | SMILES | inhibition
1 | CO[C@@H](CN(C)S(=O)(=O)c1ccccc1)[C@@H](C)CN(Cc1ccccc1Cl)[C@H](C)CO | -0.143%
2 | CCCC(=O)Nc1ccc2c(c1)OC[C@@H](C)N(Cc1ccccc1F)C[C@@H](C)[C@H](OC)CN(C)C2=O | -3.54%
3 | CCN1[C@@H]2c3ccc(C4=CCCC4)c(=O)n3C[C@@H]2[C@@H](CO)[C@@H]1C(=O)NCc1ccccn1 | -3.69%
4 | Cc1ccc(S(=O)(=O)N(C)C[C@@H]2Oc3c(NC(=O)C4CC4)cccc3C(=O)N([C@H](C)CO)C[C@@H]2C)cc1 | -0.903%
5 | C[C@H](CO)N1C[C@H](C)[C@H](CN(C)C(=O)Nc2ccc(F)cc2)OCCCC[C@H](C)Oc2ccc(NC(=O)CCC(F)(F)F)cc2C1=O | -0.385%
6 | CN1CCC(=NNC(=O)c2ccc(N(Cc3ccc(Cl)cc3)S(C)(=O)=O)cc2)CC1 | -0.516%
7 | C[C@H]1CN([C@@H](C)CO)C(=O)CCCn2cc(nn2)CO[C@H]1CN(C)C(=O)Nc1cccc(C(F)(F)F)c1 | -3.91%
8 | C[C@@H]1CN([C@@H](C)CO)C(=O)c2c(c3ccccc3n2C)-c2ccccc2CO[C@H]1CN(C)S(=O)(=O)c1cccs1 | -2.08%
9 | CC1(C)CC(=O)C=C(c2ccc3ncccc3c2)C1 | 64.2% (active)
10 | CCOC(=O)N1CCN(Cc2nc3c(c(=O)n(C)c(=O)n3C)n2Cc2ccccc2)CC1 | 4.21%
11 | COc1ccc(S(=O)(=O)N2C[C@@H](O)COC[C@H]3O[C@@H](CC(=O)NCCN4CCCCC4)CC[C@@H]32)cc1 | -1.77%
12 | C[C@@H]1CN([C@H](C)CO)C(=O)Cc2cc(NS(=O)(=O)c3ccc(F)cc3)ccc2O[C@@H]1CN(C)S(=O)(=O)c1ccc(F)cc1 | 4.14%
13 | C[C@H](CO)N1C[C@H](C)[C@@H](CN(C)C(=O)Cc2cccnc2)Oc2ncc(-c3ccncc3)cc2C1=O | 5.57%
14 | CC(C)Oc1ccc(CCc2n[nH]c(=S)n2Cc2ccccc2)cc1 | 0.782%
15 | C[C@H]1CCCCO[C@H](CN(C)C(=O)CCC(F)(F)F)[C@@H](C)CN([C@@H](C)CO)C(=O)c2cc(NC(=O)Cc3ccccc3)ccc2O1 | 1.33%
16 | C[C@H](CO)N1C[C@H](C)[C@H](CN(C)Cc2cccc(C(=O)O)c2)Oc2ncc(-c3ccccc3F)cc2C1=O | -3.23%
17 | CC=Cc1ccc2n(c1=O)C[C@@H]1[C@@H](CO)[C@H](C(=O)N3CCc4ccccc4C3)N(C(=O)C3CCC3)[C@H]21 (mixture of isomers) | 0.815%
18 | CCn1c(SCc2cccc(C(=O)O)c2)nnc1-c1ccc(Cl)cc1 | 1.6%
19 | COc1cccc(S(=O)(=O)N[C@H]2C=C[C@H](CC(=O)NCc3ccc(Cl)cc3)O[C@@H]2CO)c1 | -1.44%
20 | CS(=O)(=O)N1[C@H](C(=O)NCc2ccncc2)[C@@H](CO)[C@@H]2Cn3c(ccc(C4=CCCCC4)c3=O)[C@@H]21 | 49% (active)
21 | CC(C)NC(=O)N(C)C[C@H]1Oc2c(NS(=O)(=O)c3ccc(Cl)cc3)cccc2C(=O)N([C@@H](C)CO)C[C@H]1C | -1.39%
22 | Cc1nc2nc(SCC(=O)NCc3ccco3)nn2c(C)c1Cc1ccccc1 | 45.5% (active)
23 | O=C(Cn1ncc2c3ccccc3n(Cc3ccccc3)c2c1=O)NCc1ccccn1 | -3.36%
24 | Cc1c(OC(C)C(=O)NCC2CCC(C(=O)O)CC2)ccc2c1oc(=O)c1ccccc12 (stereo not given) | 43.7% (active)
25 | COCc1cn(CC[C@H]2CC[C@@H](NC(=O)Nc3ccc(OC)cc3)[C@@H](CO)O2)nn1 | 4.23%

Row | SMILES | inhibition
26 | COc1cc(-c2n[nH]c(=S)n2Cc2ccccc2)cc(OC)c1OC | 69.8% (active)
27 | CC(C)C#Cc1cnc2c(c1)C(=O)N([C@@H](C)CO)C[C@@H](C)[C@@H](CN(C)C(=O)CN1CCOCC1)O2 | -1.21%
28 | CCCOc1ccc2c3c(c(=O)oc2c1OCCC)CCC3 | 49.3% (active)
29 | C[C@@H](O)C#Cc1ccc2c(c1)O[C@@H](CN(C)Cc1cccnc1)[C@@H](C)CN([C@@H](C)CO)S2(=O)=O | 5.8%
30 | CN(C)CC(=O)N1CCCCN2[C@@H](CO)[C@H](c3ccc(-c4cccnc4)cc3)[C@@H]2C1 | 0.035%
31 | O=C(CSc1nnc(-c2ccncc2)n1C1CCCCC1)Nc1ccccc1 | -0.812%
32 | CN(C)C(=O)C[C@H]1C[C@H]2c3cc(NC(=O)Nc4ccc(C(F)(F)F)cc4)ccc3O[C@H]2[C@@H](CO)O1 | -0.072%
33 | Cn1c(=O)c2c(nc(OCc3cccnc3)n2Cc2ccccc2)n(C)c1=O | 69.8% (active)
34 | CCCNC(=O)N(C)C[C@H]1Oc2ncc(C#C[C@@H](C)O)cc2C(=O)N([C@@H](C)CO)C[C@@H]1C | -0.359%
35 | O=C(CN1CCOCC1)N1CCCCN2[C@H](CO)[C@H](c3ccc(Br)cc3)[C@H]2C1 | 4.49%
36 | CC(=O)c1ccc(N2Cc3ccccc3C2)cc1 | 10.6%
37 | CCCN(C)C[C@@H]1Oc2ncc(C#CC3CC3)cc2C(=O)N([C@H](C)CO)C[C@H]1C | -2.63%
38 | C/C=C/c1cnc2c(c1)C(=O)N([C@H](C)CO)C[C@@H](C)[C@H](CN(C)Cc1cccc(C(=O)O)c1)O2 | 0.203%
39 | COc1ccc2c3c(c(=O)oc2c1OCC(=O)C(C)(C)C)CCCC3 | 0.336%
40 | C[C@@H]1CN([C@@H](C)CO)S(=O)(=O)c2ccc(-c3cncnc3)cc2O[C@@H]1CN(C)C(=O)C1CC1 | -2.8%
41 | C[C@H](CO)N1C[C@H](C)[C@@H](CN(C)C(=O)Nc2ccc3c(c2)OCO3)Oc2ccc(NS(=O)(=O)c3ccc(Cl)cc3)cc2C1=O | 0.544%
42 | C[C@@H]1CN([C@@H](C)CO)C(=O)Cc2cc(NC(=O)CCCCCC(=O)Nc3ccccc3N)ccc2O[C@H]1CN(C)Cc1ccc(Cl)c(Cl)c1 | -3.74%
43 | O=C(c1cccnc1)N1CC[C@@H]2[C@@H](CO)Nc3ccc(-c4ccccc4)cc3[C@@H]21 | 18.1%
44 | C[C@@H]1CCCCO[C@H](CN(C)S(=O)(=O)c2cn(C)cn2)[C@@H](C)CN([C@@H](C)CO)C(=O)c2cc(NC(=O)CCC(F)(F)F)ccc2O1 | -0.672%
45 | CN1c2ccc(-c3ccccc3F)cc2[C@H]2[C@H](CCN2C(=O)Cc2ccccn2)[C@H]1CO | 6.26%
46 | CCCN(C)C[C@@H]1OCc2cnnn2CCCC(=O)N([C@H](C)CO)C[C@@H]1C | -0.996%
47 | C[C@H](CO)N1C[C@H](C)[C@@H](CN(C)S(=O)(=O)c2cn(C)cn2)Oc2c(NC(=O)C3CC3)cccc2C1=O | -1.33%
48 | C[C@@H]1CN([C@@H](C)CO)C(=O)c2cccc(NC(=O)c3ccc(-c4nccs4)cc3)c2O[C@@H]1CN(C)S(=O)(=O)c1ccccc1 | -1.38%
49 | CN(C)c1ccc2c(c1)[C@H]1C[C@H](CC(=O)NCc3ccc(Cl)cc3)O[C@H](CO)[C@H]1O2 | 0.352%
50 | CNC(=O)C[C@H]1CC[C@H]2[C@@H](COc3ccc(NS(=O)(=O)c4ccc(F)cc4)cc3C(=O)N2C)O1 | 6.78%
